Hits are enriched below; roughly 9.3% of the tested compounds scored in any of these assays.
FMDV inh = antivirals against foot and mouth disease virus | FMDV antiviral cell-based qHTS | Potency, µM (top dose mostly 57.9 µM), inactives show top-dose activity change, negative = inhibition, actives largely listed as inhibitors | 410,000 compounds, 1.2% hits | AID 1159524; calls by dose curve; tested in HEK293T cells; also: read-out not given here; potency is read from the fitted curve at half-maximal effect; nearly all actives have a fitted effect of over 45% in size
HCMV inh = human cytomegalovirus inhibition. 410,000 compounds, 4.5% hits. AID 1259415. HFF cells, HCMV-luciferase reporter, 72 h; active compounds read low. activity change, negative = inhibition, % at 57.5 µM; in the data active = activity change below about -60%; inconclusive = no clear call, values can overlap the other calls; inactive = above about -39%
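Two compound doses tested in HFFs infected with HCMV-luciferase, MOI 1 PFU/cell, 72 h at 37C. Lysate luminescence read with OneGlo; data normalized against buffer-only and 10uM Salinomycin inhibitor controls.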
HCV inhibitor = blocks hepatitis C virus | Huh7.5.1 HCVcc-Cre infection, luciferase reporter, 44 h | Potency, µM (top dose mostly 41.8 µM), without a hit: top-dose activity change, negative = inhibition, most hits filed as inhibitors | 340,000 compounds, 3.4% hits; also: potency is read from the fitted curve at half-maximal effect
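Luciferase read-out (15 sec integration) after a 15 min room-temperature substrate step quantifies HCVcc-Cre infection. Cells, 1,000 per well, had compound added 4 h post-plating, then virus at ~0.5 moi, and were cultured 44 h.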
VACV Venus inh = inhibitors of vaccinia virus (Venus reporter). 330,000 compounds, 0.46% hits. Vaccinia virus Venus reporter expression, fluorescence. Potency, µM (doses to about 36.5 µM), inactives show at the top dose activity change, negative = inhibition, usual class: inhibitors; calls by dose curve; tested in A549 cells; also: potency is read from the fitted curve at half-maximal effect; nearly all actives have a fitted effect of over 30% in size
Sm TGR block = blocks Schistosoma mansoni thioredoxin glutathione reductase; purified TGR, DTNB reduction, TNB absorbance 405 nm; Potency, µM (titrated, usually from 114 µM), for the others: at the top dose activity change, negative = inhibition, hits mostly inhibitors; 360,000 compounds, 3% hits; also: potency is read from the fitted curve at half-maximal effect; nearly all actives have a fitted effect of over 60% in size
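Kinetic colorimetric format: TGR-catalysed, NADPH-driven DTNB reduction monitored via TNB absorbance. Enzyme dispensed at 20 nM; compound exposure 15 min at room temperature before reaction start.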
Vaccinia mCherry = inhibitors of vaccinia virus infection (mCherry reporter signal). Potency, µM (titrated, usually from 36.5 µM), without a hit: at the highest dose activity change, negative = inhibition, most hits filed as inhibitors. Vaccinia virus mCherry reporter infection, fluorescence. AID 720579. 310,000 compounds, 0.63% hits; calls by dose curve; tested in A549 cells; also: potency is read from the fitted curve at half-maximal effect; nearly all actives have a fitted effect of over 35% in size
* hit, by the source's call; [ ] = another dose, or the depositor's remark. Unless noted, calls follow the shape of the dose curve; as a rule, active = well fitted curve in the direction sought with a large enough effect; inconclusive = small, poorly fitted or top-dose-only effect, or another doubt; inactive = no such curve, though single readings can be large; an effect the other way counts as inactive or inconclusive. % is scaled to controls: 0 for no effect and ±100 for the full control effect.

For CC(=O)C(Sc1nc(N(C)C)nc(N(C)C)n1)C(=O)Nc1ccccc1 (stereo unspecified) the results were FMDV inh -10%, HCMV inh -24, HCV inhibitor 6%, VACV Venus inh 0%, Sm TGR block 5% and Vaccinia mCherry -12%.
Screening COCCCNC(=S)N1CCCN(c2nc3cc(C)c(C)cc3cc2C#N)CC1 returned FMDV inh 23%, HCMV inh -36, HCV inhibitor 22µM*, VACV Venus inh -21%, Sm TGR block -3% and Vaccinia mCherry -19%.
COc1cc2c(C(=O)N3CCN(c4ccccc4)CC3)c(C)oc2cc1Br was read as FMDV inh 20µM*, HCMV inh -5, HCV inhibitor inconclusive, VACV Venus inh inconclusive, Sm TGR block 3% and Vaccinia mCherry inconclusive.
For COC(=O)COc1ccc(C2Nc3c(Cl)ccc(C(=O)O)c3C3C=CCC32)cc1 (stereo unspecified) the results were FMDV inh 8%, HCMV inh -75*, HCV inhibitor -2%, VACV Venus inh 7%, Sm TGR block 3.5µM* and Vaccinia mCherry 2%.
For C[C@@H]1CN([C@H](C)CO)S(=O)(=O)c2ccc(Br)cc2O[C@@H]1CN(C)C(=O)Nc1ccc(C(F)(F)F)cc1 the results were FMDV inh -18%, HCMV inh -10, VACV Venus inh inconclusive and Vaccinia mCherry inconclusive.
`Cc1ccc(Cl)cc1N1CCN(C(=O)C2CCN(S(=O)(=O)c3cccnc3)CC2)CC1` gave FMDV inh 16µM*, HCMV inh -30, HCV inhibitor inconclusive, VACV Venus inh inconclusive, Sm TGR block -6% and Vaccinia mCherry inconclusive.
For Cc1cccc(-n2ncc3c2CCCC3NC(=O)CCN2Cc3ccccc3C2=O)c1C (stereo unspecified) the results were FMDV inh -7%, HCMV inh -25, HCV inhibitor -18%, VACV Venus inh -26%, Sm TGR block -2% and Vaccinia mCherry -11%.
CC(C)Cc1ccc(C(C)C(=O)Nc2ncccn2)cc1 (stereo unspecified) was read as FMDV inh -13%, HCMV inh -31, HCV inhibitor -16%, VACV Venus inh -7% and Vaccinia mCherry -9%.
`CCC(=O)C1=C(c2ccc(OC)c(OC)c2)N(C(=O)CC)n2c(nnc2-c2ccc(C)cc2)S1` gave FMDV inh -11%, HCMV inh 34, VACV Venus inh -6%, Sm TGR block 11% and Vaccinia mCherry -4%.
O=C(NCc1ccc(F)cc1)c1ccc(S(=O)(=O)N2CCCC2)cc1 was read as FMDV inh -6%, HCMV inh -8, VACV Venus inh -7% and Vaccinia mCherry inactive.
For CCc1ccc(CNCc2cccnc2)cc1 the results were FMDV inh -1%, HCMV inh 4, HCV inhibitor 5%, VACV Venus inh -14%, Sm TGR block 5% and Vaccinia mCherry -5%.
Screening CS(=O)(=O)N1N=C(c2ccco2)CC1c1cccc([N+](=O)[O-])c1 (stereo unspecified) returned FMDV inh -8%, HCMV inh -31, HCV inhibitor -1% and Sm TGR block 45µM*.
Cc1nn(CC(=O)Nc2ccc(Cl)cc2Cl)c(=O)c2ccccc12 was read as FMDV inh -6%, HCMV inh -19, HCV inhibitor 3% and Sm TGR block 2%.
`C=CCOc1c2ccc(C(=O)NCc3ccc(C)cc3)cc2nn1C` gave FMDV inh -3%, HCMV inh -11, HCV inhibitor -2%, VACV Venus inh -1%, Sm TGR block 6% and Vaccinia mCherry inactive.
`CCOC(=O)c1c(-c2ccc(C)o2)csc1NC(=O)COC(=O)c1ccc(NC(N)=O)cc1` gave FMDV inh inconclusive, HCMV inh -24, HCV inhibitor inconclusive and Sm TGR block 10µM*.
`O=S(=O)(Nc1cc(Sc2ncn[nH]2)c(O)c2ccccc12)c1ccccc1` gave FMDV inh 25µM*, HCMV inh -99*, HCV inhibitor inconclusive, VACV Venus inh 2.5µM*, Sm TGR block 0.89µM* and Vaccinia mCherry 6.3µM*.

Screening data: PubChem, National Center for Advancing Translational Sciences (NCATS)
